# Screening results (PubChem BioAssay)
# ROCK2 inh: blocks human Rho kinase 2 activity. O75116. purified ROCK2, Kinase-Glo ATP depletion luminescence. inhibition, % at 6 µM. hit rate 0.35% among 60,000;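 active = inhibition above the screen-wide mean inhibition plus 3 SD, cut at about 18% in these data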;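 note: plate controls were DMSO wells for no effect and Y-27632 control wells after no-enzyme background subtraction for full effect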
# Target sequence (O75116 whole entry, looked up): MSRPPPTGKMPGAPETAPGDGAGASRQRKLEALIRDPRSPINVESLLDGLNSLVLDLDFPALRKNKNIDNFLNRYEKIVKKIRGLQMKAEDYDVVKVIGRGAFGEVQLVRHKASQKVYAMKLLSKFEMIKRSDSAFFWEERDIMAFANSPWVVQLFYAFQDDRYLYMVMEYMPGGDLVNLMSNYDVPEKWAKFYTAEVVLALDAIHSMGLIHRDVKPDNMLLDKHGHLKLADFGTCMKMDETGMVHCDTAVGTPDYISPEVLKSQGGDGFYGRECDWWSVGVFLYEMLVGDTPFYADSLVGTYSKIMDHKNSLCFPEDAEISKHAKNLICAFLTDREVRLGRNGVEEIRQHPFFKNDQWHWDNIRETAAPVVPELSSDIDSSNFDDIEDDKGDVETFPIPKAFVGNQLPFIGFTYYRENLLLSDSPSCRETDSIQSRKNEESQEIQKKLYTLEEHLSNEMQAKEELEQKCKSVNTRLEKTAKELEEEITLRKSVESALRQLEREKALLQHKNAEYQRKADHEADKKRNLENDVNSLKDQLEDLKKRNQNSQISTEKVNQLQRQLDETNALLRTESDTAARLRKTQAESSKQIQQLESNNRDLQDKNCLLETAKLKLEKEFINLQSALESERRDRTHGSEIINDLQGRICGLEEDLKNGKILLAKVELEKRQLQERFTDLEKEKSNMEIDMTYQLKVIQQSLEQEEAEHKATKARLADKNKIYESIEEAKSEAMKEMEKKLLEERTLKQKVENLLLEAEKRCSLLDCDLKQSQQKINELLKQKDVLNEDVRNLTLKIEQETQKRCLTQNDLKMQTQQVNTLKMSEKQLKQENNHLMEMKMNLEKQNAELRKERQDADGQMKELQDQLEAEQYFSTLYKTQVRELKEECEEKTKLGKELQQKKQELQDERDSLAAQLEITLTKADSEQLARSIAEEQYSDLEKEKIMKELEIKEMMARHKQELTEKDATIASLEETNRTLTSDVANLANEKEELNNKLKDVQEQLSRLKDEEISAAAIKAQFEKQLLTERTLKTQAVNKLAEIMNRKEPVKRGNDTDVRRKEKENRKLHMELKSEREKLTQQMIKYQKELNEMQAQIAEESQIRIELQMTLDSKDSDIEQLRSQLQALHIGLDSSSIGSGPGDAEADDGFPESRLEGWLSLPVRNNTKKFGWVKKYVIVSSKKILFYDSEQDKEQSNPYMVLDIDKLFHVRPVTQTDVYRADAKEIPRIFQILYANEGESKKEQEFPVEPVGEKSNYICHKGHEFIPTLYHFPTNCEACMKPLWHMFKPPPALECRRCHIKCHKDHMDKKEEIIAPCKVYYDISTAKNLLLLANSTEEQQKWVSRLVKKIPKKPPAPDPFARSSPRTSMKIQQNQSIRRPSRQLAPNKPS
# D1 mod: allosteric modulators of human D1 dopamine receptor. HEK293 D1, CRE-luciferase, dopamine EC30 potentiation; actives deviate in either direction. B-score at 10 µM. hit rate 5.9% among 58,000. AID 641;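 active = luminescence count or its row- and column-corrected plate score outside the 99.7% band of the plate's sample wells, on either side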
# PKA kinase inh: inhibitors of human protein kinase A. PKA Kemptide phosphorylation, Kinase-Glo ATP luminescence. P17612. AID 524. inhibition, % at 6 µM. hit rate 0.1% among 65,000;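 active = inhibition above the screen-wide mean inhibition plus 3 SD, cut at about 21% in these data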
# JNK3 inh: blocks human JNK3 kinase activity; purified JNK3 kinase activity, HTS; P53779; hit rate 0.61% among 60,000; inhibition, % at 8 µM; in the data active = inhibition above about 17%;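 note: 0% = DMSO and 100% = reference inhibitor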
# DAT uptake mod: changed human dopamine transporter uptake under cocaine IC80. hit rate 1.3% among 110,000. B-score at 10 µM. LLC-PK1 hDAT cells, [14C]-dopamine uptake with cocaine IC80; actives deviate in either direction. Q01959;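 active = Z score or B-score, a plate-position-corrected score, falls beyond the plate's 99.7% confidence bounds, in either direction; inactive = both scores lie inside the 99.7% bounds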;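 note: scored against the spread of the other compound wells on the same plate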
# D1 mod confirm: D1 receptor (human) allosteric modulation, confirmed | hit rate 88% among 2,200 | HEK293 D1 CRE-luciferase, dopamine EC30 potentiation; active compounds read high | shares compounds with D1 mod | luminescence at 10 µM;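 active = luminescence in either of two replicates above the same-plate mean plus 3 SD of the low-dose dopamine control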
# D1 no dopamine: activates D1 CRE-luciferase signal without dopamine present. shares compounds with D1 mod. HEK293 D1 CRE-luciferase, luminescence, no dopamine; active compounds read high. luminescence at 10 µM. hit rate 0.8% among 1,900. AID 646; in the data active = luminescence above about 3900
# Isoprot counter: alters isoproterenol CRE-luciferase response in HEK293 cells. shares compounds with D1 mod. HEK293 D1 CRE-luciferase, isoproterenol EC30 counter-screen. calls only at 10 µM. hit rate 63% among 2,200. AID 647;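 active = luminescence in either replicate above plate mean of wells with a partly effective reference agonist dose plus 3 SD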;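 note: isoproterenol raises cAMP through native beta-adrenoceptor Gs so signal bypasses D1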
# An asterisk follows results filed as active; i = inactive; / = not tested or not shown; + = active, no number. Many of the other results were omitted from the sample, so hits are more common in it than they were.
SMILES,ROCK2 inh,D1 mod,PKA kinase inh,JNK3 inh,DAT uptake mod,D1 mod confirm,D1 no dopamine,Isoprot counter
CCn1c(=NC(=O)CN2C(=O)CCC2=O)sc2c(OC)ccc(OC)c21,0,5.4*,-5,2,0.03,11544*,/,i
Cc1ccc(-n2nc3c(c2NC(=O)c2c(-c4ccccc4Cl)noc2C)CSC3)cc1,2,4.6*,2,-3,3*,4636,1496,i
CCCNC(=O)NC(C)C12CC3CC(CC(C3)C1)C2 (configuration not stated),/,/,/,/,-0.4,/,/,/
C#CCOCCOCCOCCNc1nc(N2CCN(C(=O)C([C@@H](C)CC)n3cc(C(N)Cc4ccc(O)cc4)nn3)CC2)nc(N2CCN(C(=O)[C@H](CCC(=O)O)n3cc(C(N)[C@H](C)CC)nn3)CC2)n1 (some centres not stated),/,/,/,/,-1.7,/,/,/
CCCCOc1[nH]c2nc(-c3ccco3)n(Cc3ccco3)c(=N)c2c1C#N,0,1.1,7,0,1.5,/,/,/
COC(=O)c1cccc(CSc2nnc(-c3ccco3)n2-c2ccccc2)c1,3,4.2*,3,-7,0.36,17968*,1916,+
O=C1CCCN1c1ccc(S(=O)(=O)Oc2cccc(Cl)c2)cc1[N+](=O)[O-],/,/,/,/,-1.1,/,/,/
CCCc1ccccc1OCCNC(C)=O,-1,0.025,-7,-1,-0.23,/,/,/
O=C(Nc1nccs1)C1CC(=O)N(c2ccccc2Cl)C1 (configuration not stated),/,/,/,/,-0.27,/,/,/
OCC[C@H]1C[C@@H](O)[C@H](O)[C@@]2(CCCO2)O1,/,/,/,/,-1.7,/,/,/
CCc1nc(N(CC)CC)c2oc3ccccc3c2n1,/,3.2*,6,/,-0.17,3956,/,i
CC(C)CC(COCc1cccc(Cl)c1)N1CCN(C(=O)c2ccc(C(F)(F)F)cc2)CCC1=O (configuration not stated),/,/,/,/,-0.13,/,/,/
COc1ccc(OC)c(C2C=C(c3ccc(C)c(C)c3)Nc3nnnn32)c1 (configuration not stated),2,3.9*,1,3,2.2,6516*,1816,i
CCCCCCn1c(SCCC)nc2c1c(=O)[nH]c(=O)n2C,5,-0.2,10,-6,0.022,/,/,/
Cc1cc(Nc2ccc(F)c(Cl)c2)n2ncnc2n1,2,4.3*,-5,-1,-0.34,8188*,1652,+
CCOc1ccc(-c2[nH]ncc2-c2ccc(OC)c(OC)c2)c(O)c1,3,5.2*,6,12,0.88,13188*,1944,+
O=C1CC(N2CCN(c3ccc(S(=O)(=O)N4CCCC4)cc3)CC2)C(=O)N1c1ccc(F)cc1 (configuration not stated),7,-0.41,5,-4,0.6,/,/,/
O=C(CSc1nnc(-c2ccco2)n1CC1CCCO1)c1ccc(F)cc1 (configuration not stated),4,0.12,13,8,-0.14,/,/,/
CC1CC(=O)C2=C(C1)Nc1ccccc1N(C(=O)COc1ccccc1)C2c1ccco1 (configuration not stated),3,14*,-3,-2,2.6,7072,1484,i
CN(C)c1ccc(C=Nc2ccc(N(C)C)cc2)cc1,/,-0.59,/,/,0.12,/,/,/
COc1ccc(C(=O)N2CCN(S(=O)(=O)c3ccc(C)cc3C)CC2)cc1OC,4,4.7*,7,-3,1.3,10368*,1512,+
CC(C)CCN1C(=O)CCC1(C)C(=O)NC1CCCCCCC1 (configuration not stated),/,/,/,/,1.3,/,/,/
Cn1c(=O)c2c(-c3ccccc3)n(-n3cnnc3)cc2n(C)c1=O,5,0.11,7,1,1.4,/,/,/
Fc1ccc(-c2nnc3ccc(N4CCCC4)nn23)cc1,4,8.3*,4,-4,2.1,11900*,1896,+
CCOC(=O)C(CC)Sc1nc2c(c(=O)[nH]c(=O)n2C)n1C/C=C(/C)Cl (configuration not stated),2,8.6*,3,0,0.55,16300*,1792,+
SMILES,ROCK2 inh,D1 mod,PKA kinase inh,JNK3 inh,DAT uptake mod,D1 mod confirm,D1 no dopamine,Isoprot counter
CCN(CC)c1ccc2cc(C(C)=O)c(=O)oc2c1,/,/,/,/,-1,/,/,/
CCSC(C)CC1C/C(=N/O)c2c(CC)noc2C1 (configuration not stated),2,5.3*,8,0,-0.54,8312*,1736,i
CCn1c(SCC(=O)OC)nc2sc3c(c2c1=O)CCC3,/,16*,/,/,-0.23,16808*,1576,+
COc1ccc(OC)c2c1sc(=NC(=O)c1ccco1)n2C,2,3.2*,0,3,1.1,13568*,1564,+
CCOc1cc2nc(-c3ccc(OC)c(OC)c3)nc(N3CCOCC3)c2cc1OC,0,13*,-5,-1,0.88,10492*,1512,+
CC(=O)Nc1cc2c(cc1NC(=O)Cn1nc(-c3ccc4c(c3)OCCO4)ccc1=O)OCCO2,/,/,/,/,-2,/,/,/
